For 24 molecules, growth inhibition results are on record in PubChem BioAssay (NCI).

Structures are written as SMILES. About 79,000 compounds went through this panel and 15% of them were active in at least one assay; those are over-represented in the sample as a whole. Unmarked numbers belong to inactive results. The source made the active and inactive calls. No stated cut-off is given here; in the data, active means growth inhibition above about 70%; inactive means the rest.

Assay [1] in a line: NCI Yeast Anticancer Drug Screen. Data for the rad50 strain (AID 155).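 Further: 0% = growth of vehicle-only cultures of the same strain.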 The note with it: S. cerevisiae rad50 strain growth inhibition; at 50.0 µM; stronger effect = higher value. The method, boiled down: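 Yeast carrying a defined DNA repair defect were exposed to test compounds, and growth was compared with vehicle-treated controls to give percent inhibition.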
Assay [2] in a line: NCI Yeast Anticancer Drug Screen. Data for the mec2-1 strain (AID 157). The note with it: S. cerevisiae mec2-1 strain, at 50.0 µM, stronger effect = higher value. The method, boiled down: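 Growth inhibition is read against vehicle-treated controls after compound exposure of the mec2-1 yeast strain, which is defective in DNA damage repair or cell cycle control.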
Assay [3] is described as follows: NCI Yeast Anticancer Drug Screen. Data for the sgs1 mgt1 strain (AID 161).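 Further: 0% = growth of cultures given vehicle only.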 The note with it: S. cerevisiae sgs1 mgt1 strain, at 50.0 µM, stronger effect = higher value. In short, it runs like this: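 Percent growth inhibition was derived by comparing compound-exposed mutant yeast with vehicle-exposed cultures. The strain carries alterations in DNA damage repair.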
A short description of assay [4]: NCI Yeast Anticancer Drug Screen. Data for the cln2 rad14 strain (AID 165).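 Further: 0% = growth equal to vehicle treated cultures.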 The note with it: S. cerevisiae cln2 rad14 strain, at 50.0 µM, stronger effect = higher value. The method, boiled down: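 Growth inhibition, relative to vehicle-treated controls, is the read-out. The test organism is a yeast strain with defined genetic alterations, cln2 rad14.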
A short description of assay [5]: NCI Yeast Anticancer Drug Screen. Data for the mlh1 rad18 strain (AID 175). The note with it: S. cerevisiae mlh1 rad18 strain growth inhibition; at 50.0 µM; stronger effect = higher value. In short, it runs like this:
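Cells of a genetically altered yeast strain, deficient in DNA damage repair, were treated with compound. Their growth was then compared with that of vehicle-treated cultures to give inhibition.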

Assay [6] can be described thus: NCI Yeast Anticancer Drug Screen. Data for the bub3 strain (AID 167). The note with it: S. cerevisiae bub3 mutant strain, at 50.0 µM, stronger effect = higher value. In short, it runs like this: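 Compounds were applied to a genetically altered yeast strain carrying a cell-cycle control defect. Growth inhibition was scored against vehicle-treated controls.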

As for `ClC(Cl)(Cl)SSC(=Nc1ccccc1)SSC(Cl)(Cl)Cl`, the growth inhibition in assay [1] is 70.8% (active); in assay [2], 21.4%; in assay [3], 51.6%; in assay [4] it was -0.8%; in assay [5] it was 69.5%.
Taken in the same sequence, the figures for `c1ccc(-c2nnc(-c3ccccc3)c3nonc23)cc1` were 0.55%, 14.6%, 9.1%, -12.8% and -22.3%.
As to `CCN(CC)CN1C(=O)C2C3C=CC(C2C1=O)C1C2C(=O)N(CN(CC)CC)C(=O)C2C31` (stereo not given), the growth inhibition was 2.8% in assay [1]; -25.6% in assay [2]; -27.6% in assay [3]; -9.15% in assay [4]; -45.9% in assay [5].
As to `C=C(C)Cn1cnc2c1c(=O)n(C)c(=O)n2C`, the growth inhibition in assay [1] was -0.15%; in assay [2], -9.6%; in assay [3], -14.4%; in assay [4], -37.6%; in assay [5] it was -5.6%.
As to `O=C1Oc2ccccc2C(=O)C1=S1CCCC1`, the growth inhibition was 6.9% in assay [1]; 12.1% in assay [2]; 9.3% in assay [3]; 18.6% in assay [4]; 14.6% in assay [5].
Consider `O=C(CCCC(=O)N/N=C/c1cc(Cl)ccc1[N+](=O)[O-])N/N=C\c1cc(Cl)ccc1[N+](=O)[O-]`, for which the growth inhibition in assay [1] was 20.7%; in assay [2], 12.1%; in assay [3], 11.1%; in assay [4] it was 10.7%; in assay [5] it was 7%.
Regarding `N#Cc1ccc(CCc2ccc(Cl)cc2)cc1`, the growth inhibition in assay [1] was -6.85%; in assay [2], -17.2%; in assay [3], -6.9%; in assay [4] it was -41.1%; in assay [5], -9.8%.
In the case of `COc1ccc(C2CCCCCC2OS(=O)(=O)c2ccc(C)cc2)c(OC)c1OC` (stereo not given), the growth inhibition in assay [1] was 1.75%; in assay [2] it was -4.55%; in assay [3] it was -7.15%; in assay [4] it was -14.8%; in assay [5], -9%.
As for `CCOC(=O)CCC(=O)c1ccc2cc(OC)ccc2c1`, the growth inhibition in assay [1] is 5.55%; in assay [2], 25.2%; in assay [3], 11.8%; in assay [4], -36%; in assay [5], 27.1%.
On to `Nc1nc(N)c(N=Nc2ccc([N+](=O)[O-])cc2)c(=O)[nH]1`, for which the growth inhibition in assay [1] is -0.9%; in assay [2], -16.9%; in assay [3], -12%; in assay [4], 9%; in assay [5] it was -3.9%.
The like results for `COCCCN1COCC(COc2ccc(Cl)cc2)OC1` (stereo not given) were, in that order, -17.9%, -35%, -32.2%, -23.2% and -27.9%.
Take `CC1=Nc2c(ccc3c2C(=O)c2ccccc2C3=O)NC(c2ccncc2)C1` (stereo not given): the growth inhibition was 31.1% in assay [1]; 5% in assay [2]; 47.6% in assay [3]; 17.6% in assay [4]; 12.4% in assay [5].
Regarding `O=C(O)CNC(=O)OCc1ccccc1`, the growth inhibition is -35.9% in assay [1]; -16.4% in assay [2]; -35.5% in assay [3]; -45.8% in assay [4]; -19.4% in assay [5].
Turning to `O=C(O)C1=C(O)CCN=C1`, the growth inhibition in assay [1] was -24.1%; in assay [2], 2.7%; in assay [3], 11%; in assay [4] it was -10.8%; in assay [5], 27.1%.
Regarding `NC(=O)C1C2CC3C(C2O)C31C(N)=O` (stereo not given), the growth inhibition in assay [1] is -13.1%; in assay [2], -4%; in assay [3] it was -14%; in assay [4], -30.1%; in assay [5], -28.7%.
For the molecule `CCOc1ccc(S(=O)(=O)OCC)cc1`, the growth inhibition in assay [1] was -15.6%; in assay [2], -14%; in assay [3] it was -25.2%; in assay [4], 1.35%; in assay [5], -19.6%.
Turning to `NC(=O)C(C(N)=O)c1ccnc2ccccc12`, the growth inhibition in assay [1] was 8.6%; in assay [2], -2.65%; in assay [3], -16%; in assay [4], -16.8%; in assay [5], 10.9%.
As to `CC(=O)OC1CCC2(C)C(=CCC3C2CCC2(C)C(C(C)C(=O)O)CCC32)C1` (stereo not given), the growth inhibition in assay [1] was 15.7%; in assay [2], -32.8%; in assay [3], -21.4%; in assay [6], -31.1%; in assay [5], 13%.
Take `CCOC(=O)C1SC(=Nc2ccc(C)c(C)c2)N=C1C` (stereo not given): the growth inhibition was -20.2% in assay [1]; -7.4% in assay [2]; -22.4% in assay [3]; 4.85% in assay [6]; 7.15% in assay [5].
Taken in the same sequence, the figures for `CC(=O)NC1C(OCc2ccccc2)OC(CO)C(O)C1OCc1ccccc1` (stereo not given) were 27.3%, -18.2%, 15.6%, -2.9% and -11.8%.
Taken in the same sequence, the figures for `C[n+]1ccc(CCC(=O)Nc2ccccc2)cc1` were 3.65%, 24.3%, -4.35%, 25.6% and 3%.
As for `N#Cc1c(-c2ccccc2)c(-c2ccccc2)cc2c(=O)c3ccc(Cl)cc3[nH]c12`, the growth inhibition in assay [1] was -27.3%; in assay [2], 3.25%; in assay [3], -2.9%; in assay [6] it was 7.2%; in assay [5] it was 2.4%.
On to `CCOC(=O)c1nc2ccc(C(F)(F)F)cc2nc1NCc1ccc(OC)cc1`, for which the growth inhibition is 4.6% in assay [1]; 9.8% in assay [2]; -1.15% in assay [3]; 5.15% in assay [6]; -15.7% in assay [5].
Take `CCOC(=O)C(=[N+]=[N-])C(O)C1OC(c2ccccc2)OCC1O` (stereo not given): the growth inhibition in assay [1] was 12.8%; in assay [2], 18.1%; in assay [3], 18.9%; in assay [6] it was 9.15%; in assay [5], 24.7%.
